According to PubChem BioAssay AID624141 (Broad Institute, 2012):
The whole screen tested about 17,000 compounds, of which about 260 (1.5%) were called active.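 The calls were made as follows: active = spot fluorescence over background with P-value below 7% in all four replicate spots, showing protein binding; inactive = the rest.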 The list comes from a sample in which actives are over-represented; it also holds similar structures and randomly drawn compounds.

molecular target: Myc proto-oncogene protein (Homo sapiens) (UniProt P01106); assay: binders of human c-Myc, primary screen, biochemical, small molecule microarray, anti-His fluorescence (AID 624141); settings: His-c-Myc binding
Sequence (P01106 whole entry, looked up): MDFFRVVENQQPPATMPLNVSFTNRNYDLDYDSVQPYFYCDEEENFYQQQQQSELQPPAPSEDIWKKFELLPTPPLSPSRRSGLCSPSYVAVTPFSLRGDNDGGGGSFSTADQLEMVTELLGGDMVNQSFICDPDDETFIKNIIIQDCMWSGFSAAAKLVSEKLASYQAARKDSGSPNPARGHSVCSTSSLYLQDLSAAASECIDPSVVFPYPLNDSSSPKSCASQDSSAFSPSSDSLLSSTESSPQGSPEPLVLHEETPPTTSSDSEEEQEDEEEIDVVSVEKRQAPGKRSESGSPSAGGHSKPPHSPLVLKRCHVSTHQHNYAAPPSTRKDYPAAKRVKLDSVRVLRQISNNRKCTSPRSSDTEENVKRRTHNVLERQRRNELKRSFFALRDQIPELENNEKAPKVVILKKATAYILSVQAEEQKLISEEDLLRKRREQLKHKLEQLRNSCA

| SMILES | outcome |
| --- | --- |
| Cc1nnc(SCc2cc(=O)[nH]c(N3CCN(Cc4ccccc4)CC3)n2)s1 | inactive |
| C[C@@H]1CN([C@@H](C)CO)C(=O)c2cccc(NC(=O)Nc3ccc(F)cc3)c2O[C@@H]1CN(C)Cc1ccc(C(=O)O)cc1 | inactive |
| Cc1noc(C)c1S(=O)(=O)N(C)C[C@H]1Oc2c(NC(=O)c3cnccn3)cccc2C(=O)N([C@H](C)CO)C[C@H]1C | active |
| COc1ccccc1NC(=O)c1ccc(OCC(=O)Nc2ccccc2F)cc1 | inactive |
| C[C@@H]1CCCCO[C@@H](CN(C)C(=O)Cc2ccccc2)[C@H](C)CN([C@@H](C)CO)C(=O)c2cc(NC(=O)Nc3ccc(F)cc3)ccc2O1 | active |
| CC(C)NC(=O)N(C)C[C@@H]1OCCCC[C@H](C)Oc2ccc(NC(=O)Nc3ccccc3)cc2C(=O)N([C@H](C)CO)C[C@@H]1C | inactive |
| Cc1ccc(Cn2ncc3c(N4CCN(CCOc5ccc(C)cc5)CC4)ncnc32)cc1 | inactive |
| CCOC(=O)c1ccc(COC(=O)c2cc(=O)[nH]c3ccccc23)o1 | inactive |
| C[C@@H]1CCCCO[C@@H](CN(C)C(=O)Nc2ccccc2)[C@@H](C)CN([C@H](C)CO)C(=O)c2cc(NC(=O)Nc3ccc(F)cc3)ccc2O1 | inactive |
| CC(=O)Nc1sccc1C(=O)NCc1ccco1 | inactive |
| C[C@H]1CN([C@@H](C)CO)C(=O)c2cc(NC(=O)Cn3cnnn3)ccc2O[C@H]1CN(C)C(=O)NC1CCCCC1 | inactive |
| Cc1cc(C)c2nc(-c3cccnc3)cc(C(=O)Nc3sc(Cc4ccccc4)cc3C(N)=O)c2c1 | inactive |
| CC1=COC(O[C@@H]2O[C@H](CO)[C@@H](O)[C@H](O)[C@H]2O)C2C1CC(O)C2CO (some centres undefined) | inactive |
| CC(C)NC(=O)N(C)C[C@H]1OCCCC[C@@H](C)Oc2ccc(NS(C)(=O)=O)cc2C(=O)N([C@H](C)CO)C[C@H]1C | inactive |
| COC(=O)C(CC#Cc1ccc2c(c1)[C@]1(C(=O)N2)[C@H](c2ccccc2OCCO)N2[C@H](c3ccccc3)[C@H](c3ccccc3)OC(=O)[C@H]2[C@@H]1C(N)=O)C(=O)OC | inactive |
| C[C@H](CO)N1C[C@H](C)[C@@H](CN(C)S(=O)(=O)c2cccs2)Oc2ccc(NC(=O)Nc3cccc4ccccc34)cc2CC1=O | inactive |
| C[C@H]1CN([C@@H](C)CO)C(=O)Cc2cc(N(C)C)ccc2O[C@@H]1CN(C)S(=O)(=O)c1ccc(F)cc1 | inactive |
| C[C@H](CO)N1C[C@H](C)[C@@H](CN(C)Cc2ccccc2)Oc2c(NC(=O)C3CCOCC3)cccc2C1=O | inactive |
| COc1ccc(S(=O)(=O)N(C)C[C@@H]2Oc3ccc(NC(=O)Nc4cccc5ccccc45)cc3C(=O)N([C@H](C)CO)C[C@H]2C)cc1 | inactive |
| Cc1cc2nc(-c3ccc(NC(=O)COc4ccccc4[N+](=O)[O-])cc3)oc2cc1C | inactive |
| C[C@@H]1CCCCO[C@@H](CN(C)C(=O)CCC(F)(F)F)[C@@H](C)CN([C@H](C)CO)C(=O)c2cc(NC(=O)CCC(F)(F)F)ccc2O1 | inactive |
| C=CCOC(=O)[C@H]1[C@@H]2C(=O)O[C@@H](c3ccccc3)[C@@H](c3ccccc3)N2[C@@H](c2ccc(OCCOC(=O)[C@H]3C[C@H]4C(=O)NCC(=O)N4[C@H]3c3ccc(O)cc3)cc2)[C@]12C(=O)Nc1ccccc12 | inactive |
| C[C@@H]1CCCCO[C@@H](CN(C)C(=O)Nc2ccccc2)[C@@H](C)CN([C@@H](C)CO)C(=O)c2cc(N(C)C)ccc2O1 | inactive |
| Cc1cc(C(=O)Nc2cccc3c2O[C@@H](CN(C)Cc2ccc4c(c2)OCO4)[C@@H](C)CN([C@@H](C)CO)C3=O)n(C)n1 | inactive |
| CS(=O)(=O)N(CC(=O)Nc1ccc(C(N)=O)cc1)c1cccc(C(F)(F)F)c1 | inactive |

| SMILES | outcome |
| --- | --- |
| CN(CC(=O)O)S(=O)(=O)c1ccc(F)c2ccccc12 | inactive |
| CN(C)CCCSc1ccccc1NC(=O)/C=C/c1ccccc1 | inactive |
| C[C@H](CO)N1C[C@H](C)[C@@H](CN(C)S(=O)(=O)c2cn(C)cn2)OCCCC[C@H](C)Oc2ccc(NC(=O)Cc3ccccc3)cc2C1=O | inactive |
| COc1ccc(C#Cc2ccc3c(c2)[C@]2(C(=O)N3)[C@H](C(=O)N3CCCCCCC3)[C@H]3C(=O)O[C@H](c4ccccc4)[C@H](c4ccccc4)N3[C@@H]2c2ccc(O)cc2)cc1 | inactive |
| COC1OC(O)C(O)C12CC[C@@]1(O2)[C@H](C)C[C@H]2OC(=O)[C@@]3(C)CCC[C@]1(C)C23 (some centres undefined) | inactive |
| COc1ccccc1N(CC(=O)N1CCCCC1)S(C)(=O)=O | inactive |
| COc1ccc(S(=O)(=O)N(C)C[C@@H]2Oc3ncc(C#Cc4ccc(F)cc4)cc3C(=O)N([C@H](C)CO)C[C@@H]2C)cc1 | inactive |
| O=C1C(=O)N(CCn2c3ccccc3c3nc4ccccc4nc32)c2ccccc21 | inactive |
| C[C@@H]1CN([C@@H](C)CO)C(=O)CCCn2cc(nn2)CO[C@@H]1CN(C)C(=O)C1CCCCC1 | inactive |
| C[C@@H]1CCCCO[C@@H](CN(C)C(=O)c2ccccc2)[C@@H](C)CN([C@@H](C)CO)C(=O)c2cc(NS(=O)(=O)c3ccccc3)ccc2O1 | inactive |
| C[C@@H]1CN([C@H](C)CO)C(=O)c2cccc(NC(=O)Nc3ccc4c(c3)OCO4)c2O[C@H]1CN(C)S(=O)(=O)c1ccccc1 | inactive |
| C[C@@H]1CCCCO[C@H](CN(C)Cc2ccncc2)[C@@H](C)CN([C@H](C)CO)C(=O)c2cc(NS(C)(=O)=O)ccc2O1 | inactive |
| C[C@@H]1CN([C@H](C)CO)C(=O)c2cccc(NS(C)(=O)=O)c2O[C@@H]1CN(C)C(=O)Nc1cccc2ccccc12 | inactive |
| Cc1noc(C)c1NC(=O)N(C)C[C@@H]1Oc2ccc(NC(=O)Nc3ccc4c(c3)OCO4)cc2C(=O)N([C@H](C)CO)C[C@H]1C | inactive |
| O=[N+]([O-])c1ccc(NCCNS(=O)(=O)c2ccc(Br)cc2)c(C(F)(F)F)c1 | inactive |
| CNC[C@@H]1Oc2ccc(NC(=O)CCC(F)(F)F)cc2C(=O)N([C@@H](C)CO)C[C@@H]1C | inactive |
| C[C@@H]1CCCCO[C@@H](CN(C)Cc2ccncc2)[C@@H](C)CN([C@@H](C)CO)C(=O)c2cc(N(C)C)ccc2O1 | inactive |
| CC(C)C[C@](O)(C(=O)OCc1ccc(O[C@@H]2O[C@H](CO)[C@@H](O)[C@H](O)[C@H]2O)cc1)[C@H](O)C(=O)OCc1ccc(O[C@@H]2O[C@H](CO)[C@@H](O)[C@H](O)[C@H]2O)cc1 | inactive |
| COc1ccc(C[C@H]2COC(=O)[C@@H]2Cc2ccc(O[C@@H]3O[C@H](CO)[C@@H](O)[C@H](O)[C@H]3O)c(OC)c2)cc1OC | inactive |
| C[C@H](CO)N1C[C@H](C)[C@H](CN(C)C)Oc2ccc(NC(=O)Nc3ccc(F)cc3)cc2CC1=O | inactive |
| Cn1c(SCc2nc3ccccc3c(=O)[nH]2)nnc1-c1cc2ccccc2o1 | inactive |
| O=C(NCC1CCCO1)c1ccc(NC(=O)c2cc(-n3cnnc3)ccc2Cl)cc1 (centres undefined) | inactive |
| C[C@@H]1CN([C@@H](C)CO)C(=O)Cc2cc(NC(=O)CCN3CCOCC3)ccc2O[C@H]1CN(C)S(=O)(=O)c1ccccc1 | inactive |
| O=C1c2ccccc2[C@](Cc2ccccc2I)(C(=O)NCc2ccccc2)[C@H](c2ccc(CO)cc2)N1C1CCCCC1 | inactive |
| C[C@H](CO)N1C[C@H](C)[C@@H](CN(C)S(=O)(=O)c2ccc(Oc3ccccc3)cc2)OCc2cn(nn2)CCCC1=O | inactive |

| SMILES | outcome |
| --- | --- |
| C[C@H](CO)N1C[C@H](C)[C@@H](CN(C)C(=O)Nc2ccccc2)Oc2ccc(NC(=O)C3CC3)cc2CC1=O | inactive |
| COc1ccc(S(=O)(=O)N(C)C[C@H]2Oc3c(NC(=O)C4CCOCC4)cccc3C(=O)N([C@@H](C)CO)C[C@@H]2C)cc1 | inactive |
| O=C1NC(Cc2c[nH]c3ccccc23)C(=O)N2CCCC12 (centres undefined) | inactive |
| O=C(NCc1ccco1)c1nc2ncccn2n1 | inactive |
| C[C@H]1CN([C@@H](C)CO)C(=O)c2cc(N(C)C)ccc2O[C@@H]1CN(C)C(=O)Nc1ccc2c(c1)OCO2 | inactive |
| C/C(=C\CC[C@H](CO)[C@@H]1CC[C@]2(C)C3=C(CC[C@@]12C)[C@@]1(C)CCC(=O)C(C)(C)C1CC3)C(=O)O (some centres undefined) | inactive |
| CC1=CCC(C(C)(C)O[C@@H]2O[C@H](COC(=O)c3cc(O)c(O)c(O)c3)[C@@H](O)[C@H](O)[C@H]2O)CC1 (some centres undefined) | inactive |
| C=C1C[C@@]23CC[C@@H]4[C@](C)(CO)CCC[C@@]4(C)[C@@H]2CC[C@@H]1C3 | inactive |
| C[C@@H]1CN([C@@H](C)CO)C(=O)Cc2cc(NC(=O)Cc3cn(C)c4ccccc34)ccc2O[C@H]1CN(C)C(=O)NC1CCCCC1 | inactive |
| COC(=O)c1cc(C)sc1NC(=S)Nc1ncn(Cc2ccc(F)cc2Cl)n1 | inactive |
| CCOc1ccc(NC(=O)C2CC(=O)n3c(nc4ccccc43)N2)cc1 (centres undefined) | inactive |
| O=C(NCc1ccccc1)C1=C[C@H](C2CC2)C[C@H](OCc2ccc(CO)cc2)O1 | inactive |
| C[C@H](CO)N1C[C@H](C)[C@H](CN(C)Cc2ccc(C(=O)O)cc2)Oc2ccc(NC(=O)NC3CCCCC3)cc2C1=O | inactive |
| O=C(CN1CCOCC1)Nc1ccc(S(=O)(=O)N2CCCC2)cc1 | inactive |
| O=C(O)CCC(=O)Nc1ccc(-c2nc3ccccc3o2)cc1 | inactive |
| O=C(Nc1cccc(CCc2ccccn2)c1)c1ccc(Cl)cc1 | inactive |
| COc1cc(/C=C/C(=O)O[C@@H]2O[C@H](CO[C@@H]3O[C@H](CO)[C@@H](O)[C@H](O)[C@H]3O)[C@@H](O)[C@H](O)[C@H]2OC(=O)/C=C/c2cc(OC)c(O)c(OC)c2)cc(OC)c1O | inactive |
| C[C@@H]1CN([C@@H](C)CO)C(=O)Cc2cc(NC(=O)Nc3ccc(F)cc3)ccc2O[C@@H]1CN(C)C | inactive |
| COc1cccc(NC(=O)c2cc([N+](=O)[O-])ccc2NC(=O)CN2CCCCCC2)c1 | inactive |
| C[C@@H]1CN([C@@H](C)CO)C(=O)c2cc(NS(C)(=O)=O)ccc2O[C@@H](C)CCCCO[C@@H]1CN(C)C(=O)c1ccccc1 | inactive |
| Cc1noc(C)c1S(=O)(=O)Nc1ccc2c(c1)C(=O)N([C@@H](C)CO)C[C@H](C)[C@@H](CN(C)C)OCCCC[C@@H](C)O2 | inactive |
| COC(=O)Cc1csc(Nc2c(C)n(C)n(-c3ccccc3)c2=O)n1 | inactive |
| O=C(c1ccc(F)cc1)C1CCN(CCCCc2ccccc2)CC1 | inactive |
| Cc1cc(C)nc(SC2CCCCC2NS(=O)(=O)c2ccc(Cl)cc2)n1 (centres undefined) | inactive |
